From PubChem BioAssay
PPARg SRC2 recr: PPARgamma-driven SRC-2 recruitment agonism | PPARgamma LBD-SRC-2 recruitment, biochemical | activation, % at 8 µM | 0.34% of 200,000 active; in the data active = activation above about 22%;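 note: 0% = vehicle and 100% = reference agonist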
Target sequence (P37231 whole entry, looked up, the tested form may be a part): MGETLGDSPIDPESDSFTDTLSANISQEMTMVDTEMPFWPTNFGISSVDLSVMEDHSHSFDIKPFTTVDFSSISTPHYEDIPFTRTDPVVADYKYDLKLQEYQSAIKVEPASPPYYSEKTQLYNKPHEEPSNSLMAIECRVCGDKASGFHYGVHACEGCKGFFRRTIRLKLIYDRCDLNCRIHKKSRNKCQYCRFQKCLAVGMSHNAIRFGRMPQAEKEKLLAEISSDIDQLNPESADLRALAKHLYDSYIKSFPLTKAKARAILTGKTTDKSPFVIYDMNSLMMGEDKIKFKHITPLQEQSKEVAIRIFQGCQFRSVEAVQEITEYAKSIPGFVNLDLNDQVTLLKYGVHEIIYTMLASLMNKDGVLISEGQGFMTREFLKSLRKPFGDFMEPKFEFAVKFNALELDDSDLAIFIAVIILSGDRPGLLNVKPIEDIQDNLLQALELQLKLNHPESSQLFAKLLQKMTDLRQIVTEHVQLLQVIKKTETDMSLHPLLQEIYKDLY
PPARg SRC-1 ag: PPARgamma-driven SRC-1 recruitment agonism; activation, % at 8 µM; 0.41% of 200,000 active; PPARgamma-SRC-1 coactivator recruitment biochemical assay; in the data active = activation above about 19%;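 note: 0% = DMSO and 100% = reference agonist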
SRC3 TRFRET art: counter-screen for PPARgamma SRC-3 recruitment agonists: TR-FRET artefact; 0.39% of 99,000 active; TR-FRET ratio at 8 µM; PPARgamma/SRC-3 format; hits give high values
SRC1 TRFRET art: flags TR-FRET format artefacts in PPARgamma SRC-1 recruitment agonist screen | TR-FRET detection artefact counter-screen, emission ratio; hits give high values | 0.34% of 99,000 active | TR-FRET ratio at 8 µM; in the data active = TR-FRET ratio above about 2300
SRC2 TRFRET art: TR-FRET artefact, counter-screen to PPARgamma/SRC-2 agonist assay; TR-FRET ratio at 8 µM; AID 1049; 0.4% of 200,000 active; hits give high values
PPARg SRC3 recr: agonists of human PPARgamma SRC-3 coactivator recruitment; P37231; biochemical PPARgamma/SRC-3 coactivator recruitment assay; activation, % at 8 µM; 0.26% of 200,000 active; in the data active = activation above about 23%;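 note: 0% = DMSO and 100% = reference agonist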
Numbers without * were called inactive; x = no result shown. A selection: hits, their analogues and other compounds. The true share with any hit is near 0.84%. Cut-off read from the data, not from the text of the source, unless noted: active = TR-FRET ratio above about 2000; inactive = the rest.

SMILES | PPARg SRC2 recr | PPARg SRC-1 ag | SRC3 TRFRET art | SRC1 TRFRET art | SRC2 TRFRET art | PPARg SRC3 recr
O=C(NCc1cccc(F)c1)c1ccc(N2C(=O)Cn3c(cc4sccc43)C2=O)cc1 | -4 | -2 | 2155* | 2114 | 1654 | 0
C/C(=N\Nc1nc2ccccc2s1)c1ccc(Br)s1 | 3 | 23* | 1556 | 2044 | 1493 | 3
COc1ccc(NS(=O)(=O)c2csc(C(=O)Nc3ccccc3)c2)cc1 | -4 | -1 | 1682 | 1818 | 1631 | 2
CN(/N=C\c1ccc(O)c(O)c1)c1nc(-c2ccccc2)cc(-c2ccccc2)n1 | 15 | 2 | 1379 | 1803 | 1691 | 1
CC(C)(C)c1ccc(OCc2ccc(C(=O)N3CCOCC3)o2)cc1 | 25* | -2 | 1710 | 1474 | 2010* | 3
CN(C)/C=C/C1=CC(=O)CC(C)(C)C1 | -9 | 4 | 1528 | 1821 | 1549 | 2
COc1ccc(NC(=O)/C(=C/c2ccc3c(c2)OCO3)NC(C)=O)cc1 | 5 | 4 | 1881 | 1845 | 1633 | 1
CC1C2=C(CCCC2=O)N(c2cccc3ccccc23)C2=C1C(=O)CCC2 | 10 | 0 | x | x | 1544 | 3
COc1ccc(OCC(=O)Nc2cccc3cccnc23)cc1 | 11 | 2 | 1536 | 2429* | 1763 | 8
CCc1c(C)nc2c(Br)cccc2c1SCCC#N | 19 | 11 | 2026 | 2367* | 1953 | 12
O=C(NCCN1C(=O)S/C(=C/c2cccnc2)C1=O)C1CC(=O)N(Cc2ccccc2)C1 (stereo not drawn) | 8 | 5 | 1623 | 1720 | 1710 | 9
OCC1(Cc2ccc(Cl)cc2)CCN(Cc2ccc3nsnc3c2)CC1 | 20 | 18 | 2045 | 2393* | 1895 | 14
Cc1ccccc1NC(=S)N(CCN1CCCCC1)Cc1ccco1 | 4 | 5 | 1622 | 2157 | 2001* | 3
N#Cc1c(-c2cccnc2)c2c([nH]c1=S)CCCC2 | 10 | 9 | x | x | 1637 | 8
CS(=O)(=O)N1CCC(C(=O)NCc2ccccc2)CC1 | -3 | 7 | 1454 | 1767 | 1764 | 2
CCOC(=O)CSc1nc(=O)n2ccc(C)cc2n1 | -9 | -5 | 1436 | 1653 | 1559 | -2
S=c1nc[nH]c2c1sc1nc(N3CCOCC3)c3c(c12)CCCC3 | 7 | 2 | 1639 | 1902 | 1613 | 3
COc1ccc2nc(C)cc(SCC(=O)Nc3c(C)cc(C)cc3C)c2c1 | 12 | 32* | x | x | 1613 | 7
CC1(C)Cc2c(C#N)c(SCC(=O)c3ccccc3)nc(N3CCOCC3)c2CO1 | 60* | 2 | x | x | 3056* | -9
Cc1sc(-c2cccnc2)nc1OC(=O)C1CC1 | 6 | 3 | 1704 | 2027 | 1604 | -2
Cc1sc(-n2c(C)cc(/C=N/n3cnnc3)c2C)c(C#N)c1C | 6 | 6 | x | x | 1511 | 29*
CCOC(=O)C/C(N)=N/NC(=O)c1ccc(Cl)cc1Cl | 7 | 10 | 1567 | 1747 | 1662 | 5
CC(C)NC(=O)NC(=O)CSc1ccccc1F | -4 | -2 | 3589* | 1782 | 1669 | 38*
CCc1cc2cc3c(cc2nc1SCC(=O)Nc1cc(C)on1)OCO3 | 5 | 36* | x | x | 1540 | 3
CC(C)OC(=O)CSc1nc2cc3c(cc2cc1C#N)OCO3 | 3 | 54* | x | x | 1557 | 5
SMILES | PPARg SRC2 recr | PPARg SRC-1 ag | SRC3 TRFRET art | SRC1 TRFRET art | SRC2 TRFRET art | PPARg SRC3 recr
CCCC(=O)NCCSC | 9 | 4 | 1573 | 1908 | 1608 | -4
O=C(Nc1nc2c(cc3c4c(cccc42)CC3)s1)c1ccccc1Cl | 11 | 2 | 2115* | 2264 | 1981* | -4
COc1ccc(C2CCCN2C(=S)Nc2cccc(C)c2C)cc1OC (stereo not drawn) | 2 | -2 | 1397 | 1719 | 1436 | -1
CCOc1nc(-c2ccccc2)ccc1-c1noc(-c2cccs2)n1 | 3 | 34* | x | x | 1549 | -5
N#Cc1ccc(/C=N/N=C(N)N)cc1 | 7 | 3 | x | x | 1780 | 26*
O=c1c2ccccc2nnn1CSc1nnc(-c2ccc3c(c2)OCO3)o1 | 11 | 0 | x | x | 1686 | 5
O=C(CSc1nc2ccccc2c(=O)n1-c1ccccc1)NC(=O)CN1CCCC1=O | 3 | 0 | 1586 | 1631 | 1649 | 1
COc1ccc(C(C(=O)NC2CCCC2)N(C(=O)c2snc(-c3ccc(F)cc3)c2N)c2ccc(OC)cc2)cc1 (stereo not drawn) | 15 | 16 | x | x | 2223* | 17
O=C(CNC(=O)c1cccs1)OCC(=O)c1ccc2ccccc2c1 | 10 | -5 | x | x | 1722 | 3
CCOc1cccc(C2C(C(=O)c3ccc(C)o3)=C(O)C(=O)N2Cc2ccncc2)c1 (stereo not drawn) | 7 | 13 | x | x | 1504 | 5
COc1cc2[nH]c(=S)nc(NCCc3ccc(C)cc3)c2cc1OC | 24* | 21* | 2231* | 2432* | 1959 | 16
Cc1cc(OCC(=O)Nc2cc(-c3nn4c(C)nnc4s3)ccc2C)ccc1Cl | -5 | 89* | x | x | 1568 | 0
COc1cccc(C2C(C(=O)c3cc4ccccc4o3)=C(O)C(=O)N2CCN(C)C)c1OC (stereo not drawn) | 20 | 18 | x | x | 1961 | 28*
COc1cc(CNC(C)c2ccccc2)cc(Cl)c1OCC(=O)Nc1ccccc1 (stereo not drawn) | -2 | 5 | 1615 | 1819 | 1683 | -1
O=S(=O)(Nc1cccc(C(F)(F)F)c1)c1cnc[nH]1 | 35* | 5 | 1615 | 1838 | 1811 | 1
COc1ccc(C(=O)NNC(=O)C(=O)NC(C)c2ccccc2)cc1OC (stereo not drawn) | -8 | 0 | 1529 | 1462 | 1368 | -6
CNCc1ccccc1OCc1ccccc1F | 3 | 0 | 1597 | 1599 | 1620 | -6
CCOc1[nH]n(-c2ccccc2)c(=O)c1C=NCc1cccnc1 | 5 | -1 | 1639 | 2015 | 1764 | -2
CCOc1nc(-c2ccccc2)ccc1-c1noc(-c2ccncc2)n1 | 0 | -4 | 1406 | 1933 | 1670 | 2
COc1ccc(-n2c(O)c(/C=N/NS(=O)(=O)c3cccc([N+](=O)[O-])c3)c3ccccc3c2=O)cc1OC | -5 | 22* | 1532 | 1942 | 1428 | 6
O=C(CSc1c2c(nc3ccc(Cl)cc13)CCCC2)NCCCN1CCOCC1 | 20 | 19 | 2256* | 2131 | 1820 | 14
CC(OC(=O)c1cc2sccc2n1C)C(=O)NCc1cccs1 (stereo not drawn) | 1 | 24* | x | x | 1517 | 8
CCc1cccc(NC(=O)C2CCCN(S(=O)(=O)c3c(C)[nH]c(=O)[nH]c3=O)C2)c1 (stereo not drawn) | 8 | 10 | x | x | 1727 | 10
Cc1cccc(C(=O)N/N=C/c2cc(Br)c(Br)o2)c1 | 9 | 10 | 1675 | 1974 | 1592 | 3
Cn1cc(/C=N/n2cnc3sc4c(c3c2=O)CCCC4)c2ccccc21 | 2 | 7 | x | x | 1972* | 10
Cc1cccc(NC(=O)C2CCN(S(=O)(=O)c3c(C)[nH]c(=O)[nH]c3=O)CC2)c1 | 5 | 6 | 1709 | 1982 | 1997* | 4
CC(=O)c1cccc(NC(=O)c2cc3ccccn3n2)c1 | 24* | 6 | x | x | 1832 | 4
COc1ccc(OC)c(-c2csc(NC(=O)c3ccc(OCC4CCCO4)cc3)n2)c1 (stereo not drawn) | -2 | 2 | 2496* | 1767 | 1749 | -3
